Values joined by “and” are separate entries in the source; they are usually repeats but may differ in a detail not shown here. Equal values may be shown once. The panel holds about 79,000 compounds, 15% with a hit somewhere; the sample as a whole holds those more often. More than one record can exist for a structure, and the calls need not agree. Active and inactive are the calls of the source. Rule as the data show it: active = growth inhibition above about 70%; inactive = the rest.
Tests used:
[1] = NCI Yeast Anticancer Drug Screen. Data for the rad52 strain (AID 147);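 also: 0% = growth of vehicle-treated control cultures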; settings: S. cerevisiae rad52 mutant growth inhibition, stronger effect = higher value
Summary of the method: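 DNA repair-defective yeast; compound exposure; growth scored against vehicle controls.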

[2] = NCI Yeast Anticancer Drug Screen. Data for the wt1 strain (AID 149);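 also: 0% = growth of vehicle-treated wt1 cultures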; settings: S. cerevisiae wt1 strain (SPY 50644) growth inhibition, stronger effect = higher value
Summary of the method: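 Vehicle-normalised growth inhibition; strain wt1; compound exposure.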

[3] = NCI Yeast Anticancer Drug Screen. Data for the mgt1 strain (AID 153); settings: S. cerevisiae mgt1 mutant growth inhibition, stronger effect = higher value
Summary of the method: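 Growth inhibition relative to vehicle controls was scored for the mgt1 yeast strain after compound exposure.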

[4] = NCI Yeast Anticancer Drug Screen. Data for the rad50 strain (AID 155);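 also: 0% = growth of vehicle-only cultures of the same strain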; settings: S. cerevisiae rad50 strain growth inhibition, stronger effect = higher value
Summary of the method: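 A DNA repair-deficient yeast mutant serves as the test organism; compound-induced growth inhibition is calculated against vehicle-treated cells.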

[5] = NCI Yeast Anticancer Drug Screen. Data for the mec2-1 strain (AID 157); settings: S. cerevisiae mec2-1 strain, stronger effect = higher value
Summary of the method: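 Growth inhibition is read against vehicle-treated controls after compound exposure of the mec2-1 yeast strain, which is defective in DNA damage repair or cell cycle control.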

[6] = NCI Yeast Anticancer Drug Screen. Data for the rad14 strain (AID 159);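 also: 0% = growth of vehicle-treated control cultures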; settings: S. cerevisiae rad14 strain growth inhibition, stronger effect = higher value
Summary of the method: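 Vehicle-treated cultures served as the baseline for growth inhibition of a DNA repair-mutant yeast strain exposed to each compound.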

[7] = NCI Yeast Anticancer Drug Screen. Data for the sgs1 mgt1 strain (AID 161);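 also: 0% = growth of cultures given vehicle only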; settings: S. cerevisiae sgs1 mgt1 strain, stronger effect = higher value
Summary of the method: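 Compounds are added to genetically altered yeast, and growth is compared with cultures given vehicle alone to give percent inhibition.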

[8] = NCI Yeast Anticancer Drug Screen. Data for the CLN2oe strain (AID 163);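 also: 0% = growth of vehicle-only control cultures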; settings: S. cerevisiae CLN2oe strain, stronger effect = higher value
Summary of the method: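 Compound-treated yeast; growth vs vehicle ctrl = % inhibition. Genetically altered strain (cell-cycle control).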

[9] = NCI Yeast Anticancer Drug Screen. Data for the cln2 rad14 strain (AID 165);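 also: 0% = growth equal to vehicle treated cultures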; settings: S. cerevisiae cln2 rad14 strain, stronger effect = higher value
Summary of the method: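 Growth inhibition, relative to vehicle-treated controls, is the read-out. The test organism is a yeast strain with defined genetic alterations, cln2 rad14.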

[10] = NCI Yeast Anticancer Drug Screen. Data for the bub3 strain (AID 167); settings: S. cerevisiae bub3 mutant strain, stronger effect = higher value
Summary of the method: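 Inhibition values come from growth of compound-treated mutant yeast normalised to vehicle-treated controls.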

[11] = NCI Yeast Anticancer Drug Screen. Data for the wt2 strain (AID 169);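 also: 0% = growth of vehicle-treated yeast cultures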; settings: S. cerevisiae wt2 strain growth inhibition, stronger effect = higher value
Summary of the method: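 Compound exposure of yeast; growth compared with vehicle controls; inhibition reported.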

[12] = NCI Yeast Anticancer Drug Screen. Data for the mlh1 strain (AID 171);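 also: 0% = growth of vehicle-treated control cultures of the same strain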; settings: S. cerevisiae mlh1 strain growth inhibition, stronger effect = higher value
Summary of the method: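 Compounds are applied to a genetically altered yeast strain, and its growth is compared with that of vehicle-treated cultures to give percent inhibition.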

[13] = NCI Yeast Anticancer Drug Screen. Data for the sgs1 strain (AID 173);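 also: 0% = growth of vehicle-only control cultures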; settings: S. cerevisiae sgs1 mutant, stronger effect = higher value
Summary of the method: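 Compounds applied to genetically altered yeast; growth compared with vehicle-treated cultures to give % inhibition.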

[14] = NCI Yeast Anticancer Drug Screen. Data for the mlh1 rad18 strain (AID 175); settings: S. cerevisiae mlh1 rad18 strain growth inhibition, stronger effect = higher value
Summary of the method: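 Cells of a genetically altered yeast strain, deficient in DNA damage repair, were treated with compound. Their growth was then compared with that of vehicle-treated cultures to give inhibition.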

[15] = NCI Yeast Anticancer Drug Screen. Data for the rad18 strain (AID 177); settings: S. cerevisiae rad18 mutant growth inhibition, stronger effect = higher value
Summary of the method: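 Compounds are applied to a repair-deficient yeast strain, and growth is compared with that of vehicle-treated cultures to give percent inhibition.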

[16] = at 5.0 µM (retest, dose inferred, filed as 0.5)
[17] = at 50.0 µM (retest, dose inferred, filed as 5.0)

Measured: growth inhibition

CC1=CC(=C(c2ccc(N)cc2)c2ccc(N)cc2)C=CC1=N
38% (inactive) and 93% (active): [4]; [17]
inactive: [1]; at 1.2 µM 20% | [1]; at 3.7 µM 49% | [1]; at 11.0 µM 47% | [1]; at 33.0 µM 32% | [2]; at 1.2 µM 0% | [2]; at 3.7 µM -1% | [2]; at 11.0 µM 7% | [2]; at 33.0 µM 2% | [2]; at 100.0 µM 19% | [3]; at 1.2 µM -9% | [3]; at 3.7 µM 1% | [3]; at 11.0 µM -8% | [3]; at 33.0 µM 4% | [4]; at 1.2 µM -2% | [4]; at 3.7 µM 17% | [4]; [16] 21% and 1% | [4]; at 11.0 µM 17% | [4]; at 33.0 µM 7% | [4]; at 50.0 µM 32.7% and 35.3% | [5]; at 1.2 µM 7% | [5]; at 3.7 µM 2% | [5]; [16] 14% and -7% | [5]; at 11.0 µM -1% | [5]; at 33.0 µM -6% | [5]; at 50.0 µM 58.7% and 12.3% | [6]; at 1.2 µM -9% | [6]; at 3.7 µM 0% | [6]; at 11.0 µM -4% | [6]; at 33.0 µM -4% | [7]; [16] 15% and 2% | [7]; [17] 30% and 50% | [7]; at 50.0 µM 59.5% and 48.1% | [8]; at 1.2 µM 22% | [8]; at 3.7 µM 43% | [8]; at 11.0 µM 39% | [8]; at 33.0 µM 23% | [9]; [16] 1% and -1% | [9]; [17] 42% and 61% | [9]; at 50.0 µM 34% and -84.5% | [10]; at 1.2 µM -12% | [10]; at 3.7 µM 8% | [10]; [16] 18% and -1% | [10]; at 11.0 µM 8% | [10]; at 33.0 µM 12% | [10]; at 50.0 µM 58.8% and 24.9% | [11]; at 1.2 µM -18% | [11]; at 3.7 µM -13% | [11]; at 11.0 µM -12% | [11]; at 33.0 µM -6% | [12]; at 1.2 µM 1% | [12]; at 3.7 µM -4% | [12]; at 11.0 µM 1% | [12]; at 33.0 µM -3% | [13]; at 1.2 µM 11% | [13]; at 3.7 µM 18% | [13]; at 11.0 µM 4% | [13]; at 33.0 µM 11% | [14]; [16] 9% and -3% | [14]; at 50.0 µM 66% and 61.9% | [15]; at 1.2 µM 6% | [15]; at 3.7 µM 4% | [15]; at 11.0 µM -22% | [15]; at 33.0 µM 9%
54% (inactive) and 75% (active): [14]; [17]
active: [1]; at 100.0 µM 91% | [3]; at 100.0 µM 76% | [4]; at 100.0 µM 82% | [5]; [17] 89% and 80% | [5]; at 100.0 µM 73% | [6]; at 100.0 µM 74% | [8]; at 100.0 µM 78% | [10]; [17] 90% and 76% | [10]; at 100.0 µM 88% | [11]; at 100.0 µM 94% | [12]; at 100.0 µM 81% | [13]; at 100.0 µM 77% | [15]; at 100.0 µM 81%

CCN(CC)CCNc1ccc2ncn3c4cc(OC)c(OC)c(=O)c4c(O)c1c23
inactive: [1]; at 1.2 µM 15% | [1]; at 3.7 µM 14% | [1]; at 11.0 µM 40% | [1]; at 33.0 µM 36% | [1]; at 100.0 µM 59% | [2]; at 1.2 µM -82% | [2]; at 3.7 µM 1% | [2]; at 11.0 µM 2% | [2]; at 33.0 µM 4% | [2]; at 100.0 µM 6% | [3]; at 1.2 µM 1% | [3]; at 3.7 µM 2% | [3]; at 11.0 µM 3% | [3]; at 33.0 µM 4% | [3]; at 100.0 µM 7% | [4]; at 1.2 µM 5% | [4]; at 3.7 µM 15% | [4]; [16] 2% | [4]; at 11.0 µM 30% | [4]; at 33.0 µM 46% | [4]; [17] -3% | [4]; at 50.0 µM 65.5% | [4]; at 100.0 µM 66% | [6]; at 1.2 µM -1% | [6]; at 3.7 µM 0% | [6]; at 11.0 µM 5% | [6]; at 33.0 µM 4% | [6]; at 100.0 µM 8% | [7]; [16] 10% | [7]; [17] 17% | [7]; at 50.0 µM 12.8% | [8]; at 1.2 µM -6% | [8]; at 3.7 µM -4% | [8]; at 11.0 µM 0% | [8]; at 33.0 µM -2% | [8]; at 100.0 µM 5% | [9]; [16] -5% | [9]; [17] 48% | [9]; at 50.0 µM 26.4% | [10]; at 1.2 µM -1% | [10]; at 3.7 µM -3% | [10]; [16] 11% | [10]; at 11.0 µM 0% | [10]; at 33.0 µM -2% | [10]; [17] 16% | [10]; at 50.0 µM 11.8% | [10]; at 100.0 µM 4% | [11]; at 1.2 µM -3% | [11]; at 3.7 µM 0% | [11]; at 11.0 µM 1% | [11]; at 33.0 µM 1% | [11]; at 100.0 µM 2% | [12]; at 1.2 µM -1% | [12]; at 3.7 µM 0% | [12]; at 11.0 µM 1% | [12]; at 33.0 µM 3% | [12]; at 100.0 µM 7% | [13]; at 1.2 µM 0% | [13]; at 3.7 µM 5% | [13]; at 11.0 µM 3% | [13]; at 33.0 µM 4% | [13]; at 100.0 µM 5% | [14]; [16] 38% | [14]; [17] -10% | [14]; at 50.0 µM 20.3% | [15]; at 1.2 µM -4% | [15]; at 3.7 µM -1% | [15]; at 11.0 µM 5% | [15]; at 33.0 µM -7% | [15]; at 100.0 µM 1%
